Holding throughout (set-up): species or system human, MV4-11 + K-562 + COLO205 + SK-N-BE2 + OVCAR-8
One test deals with ATM. The following applies: read-out: apparent Kd, n = 1.
The next test deals with AURKA. The following applies: read-out: apparent Kd, n = 1.
Another test concerns BCR. The following applies: read-out: apparent Kd, n = 1.
For the next test, the system named is CAMKK2. The following applies: read-out: apparent Kd, n = 1.
In a further test the test system is CHEK1. The following applies: read-out: apparent Kd, n = 1.
Another test has as its system EPHA4. The following applies: read-out: apparent Kd, n = 1.
A further test relates to EPHA5. The following applies: read-out: apparent Kd, n = 1.
Another test concerns EPHB2. The following applies: read-out: apparent Kd, n = 1.
The next test deals with EPHB4. The following applies: read-out: apparent Kd, n = 1.
For a further test, the system named is MARK3. The following applies: read-out: apparent Kd; compound concentrations: 100 nM and 1000 nM (sheet 'Samples'), CATDS: 9.8950713499473906E-3; n = 1.
In the next test the test system is PRKACA. The following applies: read-out: apparent Kd, n = 1.
A further test relates to PRKACB. The following applies: read-out: apparent Kd, n = 1.
The next test concerns TNK1. The following applies: read-out: apparent Kd, n = 1.
Another test concerns TNK2. The following applies: read-out: apparent Kd, n = 1.
A further test deals with CSNK1D. The following applies: read-out: apparent Kd, n = 1.
For the next test, the system named is MAPK9. The following applies: read-out: apparent Kd; compound concentrations: 100 nM and 1000 nM (sheet 'Samples'), CATDS: 6.8874136988771595E-2; n = 1.
Another test concerns RPS6KA4. The following applies: read-out: apparent Kd, n = 1.
In a further test the test system is PRKAG2. The following applies: read-out: apparent Kd; compound concentrations: 100 nM and 1000 nM (sheet 'Samples'), CATDS: 2.5465407694982199E-2; n = 1.
Where [1] appears, read: compound concentrations:100 nM and 1000 nM (sheet 'Samples').

Read-outs that look alike come from different tables or passages of the source.

As to `Cl.Nc1c(C(=O)c2cccc(C#CCN3CCCCC3)c2)cnn1-c1ccc(F)cc1` [RO1154461-001], the potency estimated from few doses was 0.161 µM in the test with ATM (compound concentrations: 100 nM and 1000 nM (sheet 'Samples'), CATDS: 2.8189903331148802E-2); 0.784 µM in the test on AURKA (compound concentrations: 100 nM and 1000 nM (sheet 'Samples'), CATDS: 1.31144942702613E-2); 0.336 µM in the test on BCR (compound concentrations: 100 nM and 1000 nM (sheet 'Samples'), CATDS: 1.8870015548456399E-2); 0.934 µM in the test with CAMKK2 (compound concentrations: 100 nM and 1000 nM (sheet 'Samples'), CATDS: 1.2329030932227101E-2); 1.55 µM in the test with CHEK1 (compound concentrations: 100 nM and 1000 nM (sheet 'Samples'), CATDS: 1.05759590598224E-2); 0.356 µM with EPHA4 (compound concentrations: 100 nM and 1000 nM (sheet 'Samples'), CATDS: 1.83423267934671E-2). Further, the potency estimated from few doses with EPHA5 (compound concentrations: 100 nM and 1000 nM (sheet 'Samples'), CATDS: 2.15215497869925E-2) was 0.26 µM; in the test on EPHB2 (compound concentrations: 100 nM and 1000 nM (sheet 'Samples'), CATDS: 2.8724117835498601E-2) it was 0.156 µM; in the test with EPHB4 (compound concentrations: 100 nM and 1000 nM (sheet 'Samples'), CATDS: 3.5435159362778398E-2), 0.111 µM; in the test on MARK3 it was 2.03 µM; in the test with PRKACA (compound concentrations: 100 nM and 1000 nM (sheet 'Samples'), CATDS: 1.0779981289506101E-2), 1.44 µM; in the test on PRKACB (compound concentrations: 100 nM and 1000 nM (sheet 'Samples'), CATDS: 1.14120731511483E-2) it was 1.19 µM. Also, the potency estimated from few doses is 0.0755 µM in the test on TNK1 (compound concentrations: 100 nM and 1000 nM (sheet 'Samples'), CATDS: 4.5946833879509097E-2); 0.0561 µM in the test on TNK2 (compound concentrations: 100 nM and 1000 nM (sheet 'Samples'), CATDS: 5.6879237534392203E-2).

With `COc1cccc2c(-c3ccncc3)c(-c3ccc(F)cc3)nn12` [GW468513X], the potency estimated from few doses in the test on CSNK1D (compound concentrations: 100 nM and 1000 nM (sheet 'Samples'), CATDS: 0.14597424406190301) is 0.052 µM; in the test on MAPK9, 0.218 µM.

For `Cc1cccc2c(-c3ccncn3)c(-c3ccc(F)cc3)nn12` [GW515532X], the potency estimated from few doses with CSNK1D (compound concentrations: 100 nM and 1000 nM (sheet 'Samples'), CATDS: 0.213897093745788) was 1.92 µM.

On to `CCn1c(-c2nonc2N)nc2c(-c3ccccc3)ncc(OCCCN)c21.CCn1c(-c2nonc2N)nc2c(-c3ccccc3)ncc(OCCCN)c21.O=C(O)C(F)(F)F.O=C(O)C(F)(F)F` [GSK260205A], for which the potency estimated from few doses is 0.469 µM in the test on CSNK1D (compound concentrations: 100 nM and 1000 nM (sheet 'Samples'), CATDS: 4.20751700104477E-2); 1.48 µM in the test with PRKACA (compound concentrations: 100 nM and 1000 nM (sheet 'Samples'), CATDS: 2.90938755589953E-2); 0.557 µM in the test on PRKACB (compound concentrations: 100 nM and 1000 nM (sheet 'Samples'), CATDS: 3.9372517693277299E-2).

Consider `CCn1c(-c2nonc2N)nc2c(C#CC(C)(C)O)nc(OCCN)cc21.CCn1c(-c2nonc2N)nc2c(C#CC(C)(C)O)nc(OCCN)cc21.Cl.Cl` [GSK902056A], for which the potency estimated from few doses with PRKACA (setting [1]) is 1.2 µM; in the test with PRKACB (setting [1]), 1 µM.

For `CN1C[C@@H]2Cn3c(c(C4=C(c5cn(C)c6ccccc56)C(=O)NC4=O)c4ccccc43)C[C@H]2C1.Cl` [RO0320234-001], the potency estimated from few doses in the test with ATM (setting [1]) was 0.0297 µM; in the test on AURKA (setting [1]) it was 0.368 µM; in the test with BCR (setting [1]), 0.0571 µM; in the test with CAMKK2 (setting [1]), 1.43 µM; with CHEK1 (setting [1]) it was 1.28 µM; in the test with EPHA4 (setting [1]) it was 0.321 µM. Also, the potency estimated from few doses was 0.207 µM in the test with EPHA5 (setting [1]); 0.0529 µM in the test with EPHB2 (setting [1]); 0.0159 µM with EPHB4 (setting [1]); 1.63 µM with RPS6KA4 (setting [1]); 0.00927 µM with TNK1 (setting [1]); 0.0844 µM in the test with TNK2 (setting [1]).

Regarding `Clc1cc(Cl)cc(Nc2ccnc(Nc3cc(Cl)cc(Cl)c3)n2)c1` [GSK175726A], the potency estimated from few doses in the test on ATM (compound concentrations: 100 nM and 1000 nM (sheet 'Samples'), CATDS: 2.7134606068091E-2) was 0.0775 µM; in the test with AURKA (compound concentrations: 100 nM and 1000 nM (sheet 'Samples'), CATDS: 1.16998692507499E-2) it was 0.47 µM; with BCR (compound concentrations: 100 nM and 1000 nM (sheet 'Samples'), CATDS: 1.5030836072921499E-2), 0.242 µM; in the test on CAMKK2 (compound concentrations: 100 nM and 1000 nM (sheet 'Samples'), CATDS: 8.7749844490250094E-3) it was 1.42 µM; in the test on CHEK1 (compound concentrations: 100 nM and 1000 nM (sheet 'Samples'), CATDS: 9.2936135533363204E-3), 1.08 µM; in the test on EPHA4 (compound concentrations: 100 nM and 1000 nM (sheet 'Samples'), CATDS: 2.4571343446097599E-2), 0.0915 µM. Moreover, the potency estimated from few doses is 0.164 µM in the test on EPHA5 (compound concentrations: 100 nM and 1000 nM (sheet 'Samples'), CATDS: 1.7966956970046102E-2); 0.134 µM in the test with EPHB2 (compound concentrations: 100 nM and 1000 nM (sheet 'Samples'), CATDS: 1.9895433949459099E-2); 0.103 µM in the test on EPHB4 (compound concentrations: 100 nM and 1000 nM (sheet 'Samples'), CATDS: 2.29851767560591E-2); 0.0861 µM in the test on PRKAG2; 1.72 µM in the test on RPS6KA4 (compound concentrations: 100 nM and 1000 nM (sheet 'Samples'), CATDS: 8.4689848583526291E-3); 0.0249 µM with TNK1 (compound concentrations: 100 nM and 1000 nM (sheet 'Samples'), CATDS: 5.9656473094293803E-2). Moreover, the potency estimated from few doses in the test with TNK2 (compound concentrations: 100 nM and 1000 nM (sheet 'Samples'), CATDS: 2.7223225317324601E-2) was 0.0771 µM.

For the molecule `Cc1cccc(-c2nc(Nc3ccncc3)c3sccc3n2)n1` [GW869641X], the potency estimated from few doses with CSNK1D (setting [1]) is 0.185 µM.

(Values after article PMC11062922 (Nature Chemical Biology, 2023).)
